Tested on: HEK293 WT BDD-FVIII-Gluc
Assay: secreted FVIII-Gluc luciferase Z-score vs DMSO control; higher = more FVIII-Gluc secretion
Settings: 5 µM
Experimental: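 Natural plant-compound library (480 compounds, ST catalogue IDs) screened on HEK293 cells stably expressing WT BDD-FVIII-Gaussia luciferase fusion at 5 µM. Secreted Gluc activity in the medium is given as a Z-score relative to DMSO controls.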

Question: How did the “secreted FVIII-Gluc luciferase Z-score” value turn out when `CC[C@H]1C2C[C@H]3[C@@H]4N(C)c5ccccc5[C@]45C[C@@H](C2[C@H]5O)N3[C@@H]1O` (some centres undefined) was run?
Answer: 0.504

Question: For `O=c1cccc2n1CC1CC2CN(CCO)C1` (centres undefined), which “secreted FVIII-Gluc luciferase Z-score” value is on record?
Answer: 0.624

Question: Which “secreted FVIII-Gluc luciferase Z-score” value does the source give for `COc1cc2c(cc1O)C[C@H]1c3c(cc(OC)c(O)c3-2)CCN1C` here?
Answer: 0.61

Question: Which “secreted FVIII-Gluc luciferase Z-score” value does the source give for `C[C@@H](CO)NC(=O)[C@@H]1C=C2c3cccc4[nH]cc(c34)C[C@H]2N(C)C1` here?
Answer: 0.475

Question: `CC(C)[C@H]1C(=O)N2CCC[C@H]2[C@]2(O)OC(NC(=O)[C@@H]3C=C4c5cccc6[nH]cc(c56)C[C@H]4N(C)C3)(C(C)C)C(=O)N12` (some centres undefined) was tested. Which “secreted FVIII-Gluc luciferase Z-score” value did it give?
Answer: 0.939

Question: With `O=c1cccc2n1CC1CC2CN2CCCC[C@H]12` (some centres undefined) as the compound, how does the “secreted FVIII-Gluc luciferase Z-score” value read?
Answer: 0.225

Question: For `CN1CCc2cc3c(cc2[C@H]1[C@@H]1OC(=O)c2c1ccc1c2OCO1)OCO3`, which “secreted FVIII-Gluc luciferase Z-score” value is on record?
Answer: 0.754

Question: For `NCCc1c[nH]c2ccc(O)cc12`, which “secreted FVIII-Gluc luciferase Z-score” value is on record?
Answer: 0.752

Question: How did the “secreted FVIII-Gluc luciferase Z-score” value turn out when `C[C@H]1CCC/C=C/C2C[C@H](O)C[C@H]2[C@H](O)/C=C/C(=O)O1` (some centres undefined) was run?
Answer: -4.99

Question: `Cc1nccc2c1[nH]c1ccccc12` was tested. Which “secreted FVIII-Gluc luciferase Z-score” value did it give?
Answer: -0.617

Question: Which “secreted FVIII-Gluc luciferase Z-score” value does the source give for `C[N+]1=Cc2cc3c(cc2CC1)OCO3` here?
Answer: 0.204

Question: Which “secreted FVIII-Gluc luciferase Z-score” value does the source give for `CC(=O)c1c(O)c(C)c(O)c(Cc2c(O)c3c(c(C(=O)/C=C/c4ccccc4)c2O)OC(C)(C)C=C3)c1O` here?
Answer: -1.16

Question: Which “secreted FVIII-Gluc luciferase Z-score” value does the source give for `CO[C@]12C[C@@H](COC(=O)c3cncc(Br)c3)CN(C)[C@@H]1Cc1cn(C)c3cccc2c13` here?
Answer: 0.94

Question: Which “secreted FVIII-Gluc luciferase Z-score” value does the source give for `CN1CC[C@@]2(C)c3cc(O)ccc3N(C)[C@@H]12` here?
Answer: -0.624

Question: For `O=C1C[C@@H]2OCC=C3CN4CC[C@]56c7ccccc7N1[C@H]5[C@H]2[C@H]3C[C@H]46`, which “secreted FVIII-Gluc luciferase Z-score” value is on record?
Answer: -0.432

Question: How did the “secreted FVIII-Gluc luciferase Z-score” value turn out when `COc1ccc2c3c([nH]c2c1)C(C)=NCC3` was run?
Answer: -2.05

Question: With `O=C1C=C2C=C[C@@H]3C[C@@]2(O1)[C@H]1CCCCN31` as the compound, how does the “secreted FVIII-Gluc luciferase Z-score” value read?
Answer: 0.666

Question: Which “secreted FVIII-Gluc luciferase Z-score” value does the source give for `COC(C)C(O)(C(=O)OC1=CCN2CC[C@H](O)[C@@H]12)C(C)C` (some centres undefined) here?
Answer: -0.914

Question: Which “secreted FVIII-Gluc luciferase Z-score” value does the source give for `CC12C(=O)OC(=O)C1(C)C1CCC2O1` (centres undefined) here?
Answer: -4.31

Question: For `CC1=NCCc2c1[nH]c1cc(O)ccc21`, which “secreted FVIII-Gluc luciferase Z-score” value is on record?
Answer: -0.262

Question: `Cc1cc2c(C(C)C)c(O)c(O)c(C=O)c2c(O)c1-c1c(C)cc2c(C(C)C)c(O)c(O)c(C=O)c2c1O` was tested. Which “secreted FVIII-Gluc luciferase Z-score” value did it give?
Answer: 1.13

Question: With `C=C[C@H]1CN2CCC1C[C@@H]2[C@@H](O)c1ccnc2ccccc12` (some centres undefined) as the compound, how does the “secreted FVIII-Gluc luciferase Z-score” value read?
Answer: -0.283

Question: Which “secreted FVIII-Gluc luciferase Z-score” value does the source give for `CN(C)Cc1c[nH]c2ccccc12` here?
Answer: 0.161

Question: How did the “secreted FVIII-Gluc luciferase Z-score” value turn out when `O=c1ccc2cc(OC3OC(CO)C(O)C(O)C3O)c(O)cc2o1` (centres undefined) was run?
Answer: 0.455

Question: How did the “secreted FVIII-Gluc luciferase Z-score” value turn out when `CC(=O)N1C[C@@H]2C[C@H](C1)c1cccc(=O)n1C2` was run?
Answer: -0.118

Question: Which “secreted FVIII-Gluc luciferase Z-score” value does the source give for `COc1cc2c(cc1OC)C(C)NCC2` (centres undefined) here?
Answer: 0.0745

Question: With `c1cncc(C2CCCCN2)c1` (centres undefined) as the compound, how does the “secreted FVIII-Gluc luciferase Z-score” value read?
Answer: -0.711

Question: `C/C=C/c1ccc2c(c1)OCO2` was tested. Which “secreted FVIII-Gluc luciferase Z-score” value did it give?
Answer: 0.131

Question: How did the “secreted FVIII-Gluc luciferase Z-score” value turn out when `CCCCc1ccc(C(=O)O)nc1` was run?
Answer: 0.032

Question: How did the “secreted FVIII-Gluc luciferase Z-score” value turn out when `COc1ccn(C)c(=O)c1C#N` was run?
Answer: -0.599

Question: `C[C@@H]1C[C@@H]([C@H](O)CC2CC(=O)NC(=O)C2)C(=O)[C@@H](C)C1` was tested. Which “secreted FVIII-Gluc luciferase Z-score” value did it give?
Answer: -7.2

Question: `COc1cc2c(c(OC)c1OC)-c1ccc(O)c(=O)cc1[C@@H](NC(C)=O)CC2` was tested. Which “secreted FVIII-Gluc luciferase Z-score” value did it give?
Answer: 0.222

Question: Which “secreted FVIII-Gluc luciferase Z-score” value does the source give for `CN1CC(C(=O)NC2(C)OC3(O)C4CCCN4C(=O)C(Cc4ccccc4)N3C2=O)C=C2c3cccc4[nH]cc(c34)CC21` (centres undefined) here?
Answer: 0.871

Question: How did the “secreted FVIII-Gluc luciferase Z-score” value turn out when `COc1ccc2c(c1OC)C(=O)O[C@@H]2[C@H]1c2cc3c(cc2CCN1C)OCO3` was run?
Answer: 1.04

From the supplement of paper PMC12024529
